Of roughly 21,000 targets only a part is listed; those with the largest changes were picked by preference.
Compound: CC1Cc2ccccc2N1C(=O)C1CCCN(C1)C(=O)CCl (mixture of isomers) [TRIM25 ligand 11 (diastereomer mixture)]
Experiment: probe-labelled cysteine peptide fold change vs DMSO (competition) (log2 fold change); higher = less target engagement (more negative = stronger competition)
Conditions: 50 µM; THP-1; incubation time: 4 h
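Also: competitive chemoproteomic profiling in live THP-1 cells with an iodoacetamide desthiobiotin (IA-DTB) probe, comparing probe-labelled peptide intensities in compound-treated cells against DMSO-treated controls.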

UniProt Q9NQR4, sequence (Q9NQR4 whole entry, looked up): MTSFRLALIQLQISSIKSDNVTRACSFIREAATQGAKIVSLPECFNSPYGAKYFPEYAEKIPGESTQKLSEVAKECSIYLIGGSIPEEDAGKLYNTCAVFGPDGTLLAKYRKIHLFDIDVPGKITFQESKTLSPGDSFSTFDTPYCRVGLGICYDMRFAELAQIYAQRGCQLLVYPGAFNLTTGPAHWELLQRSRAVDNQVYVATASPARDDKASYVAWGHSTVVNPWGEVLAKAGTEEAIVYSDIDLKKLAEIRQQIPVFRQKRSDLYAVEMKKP
UniProt Q5JVF3, sequence (Q5JVF3 whole entry, looked up): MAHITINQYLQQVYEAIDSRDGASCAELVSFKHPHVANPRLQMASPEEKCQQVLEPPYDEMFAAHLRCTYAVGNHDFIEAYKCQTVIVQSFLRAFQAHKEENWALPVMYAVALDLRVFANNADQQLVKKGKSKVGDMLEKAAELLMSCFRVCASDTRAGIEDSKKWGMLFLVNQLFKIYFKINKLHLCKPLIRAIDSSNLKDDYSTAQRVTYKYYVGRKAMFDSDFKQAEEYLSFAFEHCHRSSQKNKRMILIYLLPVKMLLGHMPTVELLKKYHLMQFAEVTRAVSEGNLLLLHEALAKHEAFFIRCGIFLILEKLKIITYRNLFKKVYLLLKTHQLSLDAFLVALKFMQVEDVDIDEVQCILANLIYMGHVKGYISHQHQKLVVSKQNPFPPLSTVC
UniProt Q8NI08, sequence (Q8NI08 whole entry, looked up): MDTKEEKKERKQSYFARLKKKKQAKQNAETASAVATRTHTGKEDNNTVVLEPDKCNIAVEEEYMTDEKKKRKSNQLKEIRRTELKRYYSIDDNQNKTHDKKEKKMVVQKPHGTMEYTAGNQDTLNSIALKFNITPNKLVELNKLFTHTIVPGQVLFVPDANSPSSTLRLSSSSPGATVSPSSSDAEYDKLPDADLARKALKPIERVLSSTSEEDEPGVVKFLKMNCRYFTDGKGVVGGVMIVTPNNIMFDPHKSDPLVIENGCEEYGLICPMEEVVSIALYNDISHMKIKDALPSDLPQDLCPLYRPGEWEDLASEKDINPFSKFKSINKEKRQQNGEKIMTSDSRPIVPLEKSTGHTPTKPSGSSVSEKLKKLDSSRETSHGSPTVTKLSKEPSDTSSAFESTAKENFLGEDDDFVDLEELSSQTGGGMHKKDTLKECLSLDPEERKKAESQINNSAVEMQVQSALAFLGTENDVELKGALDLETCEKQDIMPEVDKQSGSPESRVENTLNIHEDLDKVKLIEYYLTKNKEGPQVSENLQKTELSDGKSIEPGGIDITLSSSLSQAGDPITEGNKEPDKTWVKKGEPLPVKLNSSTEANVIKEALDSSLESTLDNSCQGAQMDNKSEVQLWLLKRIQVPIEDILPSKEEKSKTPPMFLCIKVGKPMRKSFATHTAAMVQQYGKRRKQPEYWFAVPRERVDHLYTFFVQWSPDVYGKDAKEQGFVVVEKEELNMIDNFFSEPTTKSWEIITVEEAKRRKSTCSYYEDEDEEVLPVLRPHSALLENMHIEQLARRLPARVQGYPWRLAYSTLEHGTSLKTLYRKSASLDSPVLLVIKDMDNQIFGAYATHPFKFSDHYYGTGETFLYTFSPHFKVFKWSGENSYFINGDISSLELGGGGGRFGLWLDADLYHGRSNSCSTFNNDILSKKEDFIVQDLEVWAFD
UniProt O75607, sequence (O75607 whole entry, looked up): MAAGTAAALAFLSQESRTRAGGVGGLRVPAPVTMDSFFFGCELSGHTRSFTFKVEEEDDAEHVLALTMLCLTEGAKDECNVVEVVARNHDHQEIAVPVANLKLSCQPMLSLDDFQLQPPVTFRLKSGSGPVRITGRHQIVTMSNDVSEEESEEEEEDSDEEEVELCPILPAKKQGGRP
UniProt O15381, sequence (O15381 whole entry, looked up): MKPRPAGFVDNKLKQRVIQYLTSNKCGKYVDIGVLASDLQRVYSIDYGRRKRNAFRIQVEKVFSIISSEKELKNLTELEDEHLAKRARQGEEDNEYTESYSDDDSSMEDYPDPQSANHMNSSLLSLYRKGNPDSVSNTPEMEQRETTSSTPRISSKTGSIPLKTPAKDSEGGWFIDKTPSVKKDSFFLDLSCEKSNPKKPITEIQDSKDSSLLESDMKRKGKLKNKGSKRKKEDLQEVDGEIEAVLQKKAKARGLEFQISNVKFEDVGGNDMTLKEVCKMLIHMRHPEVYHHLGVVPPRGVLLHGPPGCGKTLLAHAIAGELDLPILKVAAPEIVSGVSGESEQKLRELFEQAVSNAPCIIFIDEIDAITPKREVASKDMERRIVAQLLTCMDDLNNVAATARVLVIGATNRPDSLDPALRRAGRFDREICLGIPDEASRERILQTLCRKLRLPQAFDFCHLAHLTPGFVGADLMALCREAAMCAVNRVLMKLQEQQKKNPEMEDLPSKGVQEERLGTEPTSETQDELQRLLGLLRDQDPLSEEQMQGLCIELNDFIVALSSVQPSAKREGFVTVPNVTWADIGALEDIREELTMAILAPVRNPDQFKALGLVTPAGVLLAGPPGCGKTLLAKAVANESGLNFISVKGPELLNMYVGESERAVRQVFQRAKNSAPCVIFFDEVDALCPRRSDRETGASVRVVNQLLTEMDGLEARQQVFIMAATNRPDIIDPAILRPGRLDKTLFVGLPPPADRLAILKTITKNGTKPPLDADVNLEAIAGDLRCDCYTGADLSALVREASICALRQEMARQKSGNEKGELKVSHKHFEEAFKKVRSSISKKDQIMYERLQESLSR
UniProt Q9UGV2, sequence (Q9UGV2 whole entry, looked up): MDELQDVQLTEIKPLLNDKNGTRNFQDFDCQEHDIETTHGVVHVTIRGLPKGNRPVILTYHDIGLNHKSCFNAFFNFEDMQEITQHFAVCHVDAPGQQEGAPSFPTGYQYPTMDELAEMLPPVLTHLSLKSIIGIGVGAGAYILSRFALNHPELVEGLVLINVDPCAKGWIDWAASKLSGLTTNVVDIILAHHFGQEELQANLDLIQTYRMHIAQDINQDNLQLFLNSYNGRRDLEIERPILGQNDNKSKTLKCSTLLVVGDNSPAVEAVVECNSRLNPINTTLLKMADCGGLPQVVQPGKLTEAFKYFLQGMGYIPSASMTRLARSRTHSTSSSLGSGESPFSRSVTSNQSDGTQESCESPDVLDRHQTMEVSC
UniProt Q9BXW6, sequence (Q9BXW6 whole entry, looked up): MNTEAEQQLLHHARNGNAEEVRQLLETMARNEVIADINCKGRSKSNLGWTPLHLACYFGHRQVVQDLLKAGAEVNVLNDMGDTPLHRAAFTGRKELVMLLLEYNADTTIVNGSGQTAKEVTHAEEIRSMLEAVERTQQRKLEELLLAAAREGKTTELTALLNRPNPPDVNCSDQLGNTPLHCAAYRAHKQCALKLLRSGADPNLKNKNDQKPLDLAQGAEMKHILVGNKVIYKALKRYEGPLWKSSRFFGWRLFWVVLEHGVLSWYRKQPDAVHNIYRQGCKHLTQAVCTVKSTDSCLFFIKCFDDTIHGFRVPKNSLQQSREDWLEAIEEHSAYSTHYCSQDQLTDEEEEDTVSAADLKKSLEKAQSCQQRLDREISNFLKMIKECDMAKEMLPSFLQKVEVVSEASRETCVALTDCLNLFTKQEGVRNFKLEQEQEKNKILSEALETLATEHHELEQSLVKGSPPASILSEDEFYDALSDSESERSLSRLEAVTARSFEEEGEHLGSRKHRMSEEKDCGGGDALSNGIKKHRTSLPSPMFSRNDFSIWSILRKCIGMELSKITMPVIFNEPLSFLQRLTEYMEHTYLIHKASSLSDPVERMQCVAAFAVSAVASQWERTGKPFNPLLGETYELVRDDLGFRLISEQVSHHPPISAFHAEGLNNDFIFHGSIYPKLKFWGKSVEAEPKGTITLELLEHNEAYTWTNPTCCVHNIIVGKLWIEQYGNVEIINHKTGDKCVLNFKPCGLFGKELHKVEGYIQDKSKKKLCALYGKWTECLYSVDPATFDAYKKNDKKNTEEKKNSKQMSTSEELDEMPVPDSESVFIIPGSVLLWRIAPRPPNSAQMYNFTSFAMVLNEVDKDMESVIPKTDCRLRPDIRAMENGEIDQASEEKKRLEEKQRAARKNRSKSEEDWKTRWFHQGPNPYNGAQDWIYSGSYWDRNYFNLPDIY
UniProt Q9Y266, sequence (Q9Y266 whole entry): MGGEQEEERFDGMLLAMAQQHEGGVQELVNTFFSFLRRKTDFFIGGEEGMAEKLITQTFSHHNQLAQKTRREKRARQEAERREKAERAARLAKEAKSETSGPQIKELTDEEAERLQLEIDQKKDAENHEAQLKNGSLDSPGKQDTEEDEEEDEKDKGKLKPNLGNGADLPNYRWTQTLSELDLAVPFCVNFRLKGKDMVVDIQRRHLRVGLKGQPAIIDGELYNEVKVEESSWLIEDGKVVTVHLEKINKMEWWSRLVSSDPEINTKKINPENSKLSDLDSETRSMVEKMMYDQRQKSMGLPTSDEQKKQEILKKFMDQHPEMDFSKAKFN
UniProt Q9H857, sequence (Q9H857 whole entry): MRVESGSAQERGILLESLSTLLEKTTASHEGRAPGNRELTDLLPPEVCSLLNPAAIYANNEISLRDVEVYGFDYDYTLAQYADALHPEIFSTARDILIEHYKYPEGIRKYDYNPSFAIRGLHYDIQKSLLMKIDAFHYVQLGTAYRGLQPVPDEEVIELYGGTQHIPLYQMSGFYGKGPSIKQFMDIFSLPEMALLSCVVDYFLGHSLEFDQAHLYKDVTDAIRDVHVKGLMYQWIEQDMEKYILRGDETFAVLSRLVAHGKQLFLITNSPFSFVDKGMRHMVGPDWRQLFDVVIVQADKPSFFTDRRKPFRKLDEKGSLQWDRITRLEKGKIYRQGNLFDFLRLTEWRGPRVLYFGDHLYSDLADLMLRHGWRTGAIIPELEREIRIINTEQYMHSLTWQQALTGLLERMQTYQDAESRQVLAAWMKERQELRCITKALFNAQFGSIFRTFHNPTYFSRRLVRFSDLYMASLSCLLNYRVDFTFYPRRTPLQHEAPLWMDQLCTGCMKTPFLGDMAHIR
UniProt P61970, sequence (P61970 whole entry, looked up): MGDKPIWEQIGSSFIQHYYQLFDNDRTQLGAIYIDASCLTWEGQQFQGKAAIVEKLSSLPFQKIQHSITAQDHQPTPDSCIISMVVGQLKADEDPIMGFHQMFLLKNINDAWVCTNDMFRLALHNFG

Target	probe-labelled cysteine peptide fold change
PATZ1_Q9HBE1_297_EAGILPCGLCGK (UniProt Q9HBE1)	-0.0723
PDLIM7_Q9NR12_370_MTWHVHCFTCAACK (UniProt Q9NR12)	0.119
NUDT4B_A0A024RBG1_28_AACLCFR<|>NUDT3_O95989_25_AACLCFR<|>NUDT10_Q8NFP7_24_AACLCFR<|>NUDT11_Q96G61_24_AACLCFR<|>NUDT4_Q9NZJ9_25_AACLCFR (UniProt Q9NZJ9+Q8NFP7+Q96G61+O95989)	0.0838
NUP155_O75694_667_HNGICIYFSR (UniProt O75694)	0.207
NEDD4_P46934-4_4_ATCAVEVFGLLEDEENSR (UniProt P46934)	-0.509
NVL_O15381_431_FDREICLGIPDEASR (UniProt O15381)	0.0728
NDUFB10_O96000_119_EGQNYQQNCIK (UniProt O96000)	-0.0614
PAICS_P22234_100_CGETAFIAPQCEMIPIEWVCR (UniProt P22234)	0.1
NUTF2_P61970_80_IQHSITAQDHQPTPDSCIISMVVGQLKADEDPIMGFHQMFLLK (UniProt P61970)	-0.409
NOP58_Q9Y2X3_106_LNLSCIHSPVVNELMR (UniProt Q9Y2X3)	0.12
NUP160_Q12769_1042_QLVVVLCER (UniProt Q12769)	0.0629
NUP210_Q8TEM1_746_FVCAPPSR (UniProt Q8TEM1)	0.329
P3H1_Q32P28_123_CLGPPAAHSLSEEMELEFR (UniProt Q32P28)	0.646
NIT2_Q9NQR4_153_VGLGICYDMR (UniProt Q9NQR4)	-1.18
PAK2_Q13177_352_ECLQALEFLHANQVIHR (UniProt Q13177)	0.223
NT5DC2_Q9H857_475_FSDLYMASLSCLLNYR (UniProt Q9H857)	0.0662
NLRX1_Q86UT6_779_DLRDLLLHDQCQITTLR (UniProt Q86UT6)	-0.114
PDLIM1_O00151_286_HRHPECYVCTDCGTNLK (UniProt O00151)	0.192
P4HB_P07237_397+400_NVFVEFYAPWCGHCK (UniProt P07237)	-0.34
PARP1_P09874_845_IEREGECQR (UniProt P09874)	0.129

Target	probe-labelled cysteine peptide fold change
PARK7_Q99497_46_DPVQCSR (UniProt Q99497)	0.0666
NF1_P21359_1016_LCQLVEVMMAR (UniProt P21359)	0.181
OSBPL1A_Q9BXW6_520_DCGGGDALSNGIK (UniProt Q9BXW6)	0.0314
NET1_Q7Z628_267_GYCSNQLAAK (UniProt Q7Z628)	0.103
NUDC_Q9Y266_188_WTQTLSELDLAVPFCVNFR (UniProt Q9Y266)	0.00376
NDRG3_Q9UGV2_30_NFQDFDCQEHDIETTHGVVHVTIR (UniProt Q9UGV2)	0.0549
PCID2_Q5JVF3_25_DGASCAELVSFK (UniProt Q5JVF3)	-0.0805
NCKIPSD_Q9NZQ3_138_QPNGVCR (UniProt Q9NZQ3)	-0.32
NCOA7_Q8NI08_487_GALDLETCEK (UniProt Q8NI08)	-0.181
OAS3_Q9Y6K5_350_AGCSGLGHPIQLDPNQK (UniProt Q9Y6K5)	-0.0671
NSUN5_Q96P11_308_YHEVHYILLDPSCSGSGMPSR (UniProt Q96P11)	-0.0597
NSUN5P1_Q3KNT7-3_149_AAAGACTPPCT<|>NSUN5_Q96P11-2_461_AAAGACTPPCT (UniProt Q96P11+Q3KNT7)	-0.0921
P4HA1_P13674_293_QKYEMLCR (UniProt P13674)	-0.162
NID1_P14543_679_EGSPDALQNPCYIGTHGCDTNAACRPGPR (UniProt P14543)	-0.182
NUP160_Q12769_529_NLQQEFWCK (UniProt Q12769)	0.177
NSUN6_Q8TEA1_242_ILDLCAAPGGK (UniProt Q8TEA1)	-0.0703
NUP155_O75694_373_LYFSTCPFR (UniProt O75694)	0.262
NUS1_Q96E22_235_QKRPTDLDVDTLASLLSSNGCPDPDLVLK (UniProt Q96E22)	-0.641
NPM3_O75607_79_VEEEDDAEHVLALTMLCLTEGAKDECNVVEVVAR (UniProt O75607)	0.00371
NUP98_P52948_1711_HIQQVDCSGNDLEQLHIK (UniProt P52948)	0.108

Reference: the supplement of paper PMC12067093, “Discovery and optimisation of a covalent ligand for TRIM25 and its application to targeted protein ubiquitination” (Chemical Science, 2025)
